Source: PubChem BioAssay
Sampled rows, rich in hits. Any-hit rate of the full collection: about 10%.
G9a inh = inhibitors of human histone lysine methyltransferase G9a; AID 504332; Potency, µM (series often up to 102 µM), hits mostly inhibitors; Q96KQ7; G9a H3K9 monomethylation, AlphaScreen, 2 h; 350,000 compounds, 8.8% hits; also: nearly all actives have a fitted effect of over 75% in size
Target sequence (Q96KQ7 913-1193 limits assumed): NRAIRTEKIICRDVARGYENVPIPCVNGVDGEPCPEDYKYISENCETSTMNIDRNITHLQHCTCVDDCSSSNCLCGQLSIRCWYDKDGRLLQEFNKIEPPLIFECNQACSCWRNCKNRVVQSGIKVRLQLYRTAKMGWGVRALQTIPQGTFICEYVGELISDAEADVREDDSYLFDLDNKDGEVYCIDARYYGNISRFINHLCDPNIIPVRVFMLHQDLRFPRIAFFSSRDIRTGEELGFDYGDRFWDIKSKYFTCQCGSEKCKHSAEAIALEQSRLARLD
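G9a (20 nM) preincubated 15 min RT with compounds, then 500 nM biotinylated H3K9 peptide and 20 uM SAM added; 2 h RT reaction. Monomethyl-H3K9 product detected by AlphaScreen with anti-H3K9me1 antibody, streptavidin donor and anti-rabbit IgG acceptor beads.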
GLS inhibitor = glutaminase GLS (human) inhibition. O94925. GLS enzymatic activity, qHTS titration. Potency, µM (highest dose often 45.5 µM), hits mostly inhibitors. 410,000 compounds, 0.21% hits. AID 624170
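Compounds were pin-transferred onto hKGA, after which L-glutamine (1 mM solution) and a detection mix of glutamate oxidase, HRP and Amplex Red were added. Initial and 30 min RT fluorescence reads were collected.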
BAZ2B block = BAZ2B (human) inhibition; 360,000 compounds, 4.4% hits; Potency, µM (titrated, usually from 114 µM), usual class: inhibitors; AlphaScreen BAZ2B-H3K14Ac peptide displacement; also: nearly all actives have a fitted effect of over 60% in size
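Compounds, titrated to a top concentration of 110 uM, were incubated 30 min at room temperature with preformed BAZ2B/acetyl-K14 H3 peptide complex (50 nM each). Proximity signal was measured by AlphaScreen after 20 min with beads.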
JMJD2A Tudor inh = inhibitors of human JMJD2A Tudor domain; O75164; AlphaScreen JMJD2A-Tudor / H3K4me3 peptide binding; Potency, µM (titrated, usually from 114 µM), usual class: inhibitors; 390,000 compounds, 4.4% hits; AID 504339; also: nearly all actives have a fitted effect of over 50% in size
HP1b binding inh = blocks HP1-beta chromodomain binding to methylated histone tails | AlphaScreen HP1-beta / biotin-H3K9me3 peptide binding | Potency, µM (top dose mostly 114 µM), most hits filed as inhibitors | 390,000 compounds, 0.56% hits; also: nearly all actives have a fitted effect of over 70% in size
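HP1-beta protein (50 nM final) preincubated 30 min at room temperature with biotinylated H3(1-18)K9me3 peptide (50 nM) in PBS pH 7.4, 0.01% Tween-20, then compound added for 30 min. AlphaScreen streptavidin donor/nickel chelate acceptor beads (10 ug/mL final), 30 min dark, luminescence read.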
A number is an active result; – = inactive; ? = inconclusive; · = not tested or not shown; [ ] = another dose, or the depositor's remark. Calls follow the shape of the dose curve; as a rule, active = well fitted curve in the direction sought with a large enough effect; inconclusive = small, poorly fitted or top-dose-only effect, or another doubt; inactive = no such curve, though single readings can be large; an effect the other way counts as inactive or inconclusive.

SMILES	G9a inh	GLS inhibitor	BAZ2B block	JMJD2A Tudor inh	HP1b binding inh
O=C(NC1C2CCCC1CN(C1CC1)C2)c1ccc(Cl)cc1 (centres undefined)	–	–	–	–	–
C#CCOCCOCCOCCNc1nc(N2CCN(C(=O)CCCCCCCCCCNC(=O)[C@H](CCCCN)n3cc(CCO)nn3)CC2)nc(N2CCN(C(=O)CCCCCCCCCCNC(=O)[C@H](CCCN=C(N)N)n3cc(C[C@@H](C)CC)nn3)CC2)n1	–[2.33 µM]	?	50.1µM	44.7µM	?
COc1ccc(-n2nc(C(=O)N3CCN(c4cccc(C)c4)C(C)C3)c3c4ccccc4n(C)c3c2=O)cc1 (centres undefined)	–	–	·	–	–
CCCCNC(=NCc1cccc(C(F)(F)F)c1)Nc1ccccc1	–	–	–	–	–
Cc1n[nH]c(=O)c2c(NC(=O)CSc3nncs3)oc(C)c12	–[0.501 µM]	–	–	–	–
N#CCCN/N=C(\Cc1nc2ccccc2[nH]1)c1ccccc1	50µM	–	–	–	–
c1ccc(-c2csc3nnc(SCc4ccc5c(c4)OCO5)n23)cc1	–	?	–	20µM	–
